Results on 114 compounds are retold here after PubChem BioAssay AID488969 (Vanderbilt High Throughput Screening Facility, 2010).

In all, about 110,000 compounds were measured (“z-score”: median about -0.1, highest 2% from about 2 on). What follows is part of a selection rich in the highest values, with near analogues and random picks from the rest. Activity calls are given as the source filed them.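 Rule for the calls: active = z-score in the third read window above 3 or below -3; inactive = the rest.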

This experiment deals with Metabotropic glutamate receptor 8 (Rattus norvegicus) (UniProt P70579). Description: mGluR8 Gi/Go-coupled signaling modulation – cell-based, rat, thallium flux, HTS, primary screen (AID 488969). As to conditions: HEK293 rat mGluR8, GIRK (G protein-gated inwardly rectifying potassium channel) thallium flux, FluoZin2; at 10 µM; stronger effect = higher value; submaximal glutamate (EC20) added with thallium.
Metabotropic glutamate receptor 8 (Rattus norvegicus), sequence (P70579 whole entry, looked up): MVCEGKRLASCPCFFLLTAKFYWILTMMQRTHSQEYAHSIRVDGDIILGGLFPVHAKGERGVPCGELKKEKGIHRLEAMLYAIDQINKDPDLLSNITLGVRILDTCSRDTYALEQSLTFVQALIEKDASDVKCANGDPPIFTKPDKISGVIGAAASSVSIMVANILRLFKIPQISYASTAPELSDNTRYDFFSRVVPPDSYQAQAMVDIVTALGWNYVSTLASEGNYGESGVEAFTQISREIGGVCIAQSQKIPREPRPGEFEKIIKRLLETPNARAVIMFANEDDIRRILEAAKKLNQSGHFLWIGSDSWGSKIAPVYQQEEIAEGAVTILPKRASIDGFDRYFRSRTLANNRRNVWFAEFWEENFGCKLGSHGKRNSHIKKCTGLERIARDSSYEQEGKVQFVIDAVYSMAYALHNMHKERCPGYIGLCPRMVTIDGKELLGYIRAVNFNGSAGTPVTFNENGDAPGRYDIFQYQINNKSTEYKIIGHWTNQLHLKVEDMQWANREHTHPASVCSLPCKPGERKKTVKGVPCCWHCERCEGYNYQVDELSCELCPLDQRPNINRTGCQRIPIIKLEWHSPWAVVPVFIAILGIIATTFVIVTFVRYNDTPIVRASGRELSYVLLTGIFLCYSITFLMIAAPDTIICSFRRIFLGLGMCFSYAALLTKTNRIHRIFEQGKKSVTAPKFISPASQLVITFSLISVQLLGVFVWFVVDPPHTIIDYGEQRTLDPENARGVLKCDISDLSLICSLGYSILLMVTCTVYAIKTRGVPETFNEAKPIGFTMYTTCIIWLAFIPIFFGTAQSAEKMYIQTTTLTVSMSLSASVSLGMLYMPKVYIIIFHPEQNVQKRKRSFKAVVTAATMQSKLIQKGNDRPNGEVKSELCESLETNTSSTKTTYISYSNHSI
In the case of `CN(C)CCCNC(=O)c1ccc(-c2nc(-c3ccc(Cl)cc3)cs2)cc1`, the z-score was 3.28 (active).
The figure for `C=CCn1c(SCc2c(C)noc2C)nc2sc3c(c2c1=O)CCCCC3` is -0.236; for `Cc1cc(C)cc(C(=O)N2CCCCCC2)c1` it is 0.076; for `Cc1nc2ccc(NC(=O)c3ccc(S(=O)(=O)N4CCOCC4)cc3)cc2s1` it is -0.182.
As for `Cc1cccc(-n2c(O)c(C=NCc3ccccn3)c3ccccc3c2=O)c1`, the figure is -0.159; as for `COc1c(F)c(F)c(C(=O)Nc2ccc3oc(-c4ccncc4)nc3c2)c(F)c1F`, -0.29; as for `CCc1ccc(C(C(=O)NCc2ccc(OC)cc2)N(CCOC)C(=O)Cc2cccs2)cc1` (centres undefined), -0.37.
`O=C(Cn1cnc2c(nnn2-c2ccc(F)cc2)c1=O)NCc1ccco1`: the z-score was -0.127.
For `CCC1CCCCN1CC(=O)c1c(C)[nH]c2ccccc12` (centres undefined), the z-score amounted to -0.699.
The figure for `Cc1ccc2oc(-c3ccc(C)c(NC(=S)NC(=O)c4cccs4)c3)nc2c1` is 0.703; for `COc1ccc(OC)c(/C=N/NC(=O)CN2CCSCC2)c1` it is 0.045; for `COc1ccc(Cn2cnc3sccc3c2=O)cc1` it is -0.167.
On to `Cc1ccccc1OCc1nc2ccccc2c(=O)n1/N=C/c1cccc([N+](=O)[O-])c1`, for which the z-score worked out at -0.0563.
As for `COc1ccc(C(=O)N/N=C/c2cccc3cccnc23)cc1`, the figure is -0.417; as for `CCCCCN1C2=NCCN2c2ccccc21`, 0.394; as for `CC1CC(C)CN(CCCNC(=O)CCNC(=O)Cn2ccc3ccccc3c2=O)C1` (centres undefined), -1.48.
The figure for `CCOc1ccc(NC(=O)Cn2nnc(-c3ccccc3F)n2)cc1` is 3.4 (active); for `CCOc1ccc2nc(/N=C/c3c(C)[nH]n(-c4ccccc4)c3=O)sc2c1` it is 13.8 (active).
As for `O=c1oc2ccccc2c(Nc2cccc3ccccc23)c1[N+](=O)[O-]`, the figure is -0.861.
As to `O=C(c1cn(-c2ccccc2)nc1-c1cccs1)N(CCO)Cc1ccccc1`, the z-score was -0.178.
Turning to `O=C(Nc1nc(-c2ccccn2)cs1)c1ccc(Br)s1`, the z-score is 12.3 (active).
Consider `CCCCn1c(C(C)O)nc2ccccc21` (centres undefined), for which the z-score was -0.321.
In the case of `CCCCOc1ccc(C(=O)N2CCC(C)CC2)cc1`, the z-score is -0.401.
The figure for `CN1C2C=C3C(C#N)=C(N)C(C#N)(C#N)[C@@H](c4ccsc4)[C@@H]3C1CC2` (some centres undefined) is 4.01 (active).
With `CCOC(=O)Cn1c(=N)n(Cc2ccccc2F)c2ccccc21`, the z-score is 3.72 (active).
The figure for `COc1ccc(C2c3ccc4ccccc4c3Oc3ncn(Cc4ccco4)c(=N)c32)cc1OC` (centres undefined) is 0.46.
`O=C(Cn1nnc(-c2ccccc2)n1)N=Nc1c(O)[nH]c2ccccc12` had a z-score of -0.0918.
In the case of `Cc1cc(NC(=O)COC(=O)c2cccc(OCc3ccccc3)c2)no1`, the z-score was 0.388.
As for `CCN(CCNC(=O)C1CCN(Cc2nc(-c3ccc(Cl)cc3)oc2C)CC1)c1ccccc1`, the figure is 1.3.
The figure for `COC(=O)c1ccc(NC(=O)CCn2c(=O)oc3ccccc32)cc1` is 2.57.
The figure for `Cc1csc(SCC(=O)N2CCN(S(=O)(=O)c3ccc(Cl)cc3)CC2)n1` is 0.756; for `COC(=O)c1cccc(NC(=O)CCc2ccccc2)c1` it is -0.143; for `CN1CCN(c2ccccc2NC(=O)c2ccc(-c3cccc([N+](=O)[O-])c3)o2)CC1` it is -0.00188.
`CCN1CCN(c2cc(C)c3cc(NC(=O)c4ccncc4)ccc3n2)CC1`: the z-score is 1.22.
Take `Cc1ccccc1N=Nc1ccc(O)c2ncccc12`: the z-score was 4.67 (active).
The figure for `CS(=O)(=O)c1ccc(Sc2nc3ccccc3[nH]2)c([N+](=O)[O-])c1` is -0.102; for `CC(C)OC(=O)n1c(=S)oc2ccccc21` it is -0.00387.
On to `CCOC(=O)c1c(NC(=O)c2ccc(C)cc2)sc2c1CC(C)(C)OC2`, for which the z-score is -0.222.
Compound `COc1ccccc1C(c1nnnn1CCc1ccccc1)N1CCCCCC1` (centres undefined) had a z-score of 2.68.
As for `CCCOc1ccc(C2(C(=O)O)CCCC2)cc1`, the z-score was determined as 0.219.
As for `CCOC(=O)c1cccc(NC(=O)C2CCCN2S(=O)(=O)c2cccc3cccnc23)c1` (centres undefined), the figure is -0.226.
The figure for `CC1CCC(NC(=O)Nc2cccs2)CC1` (centres undefined) is 0.643; for `CCNc1nc(NC#N)nc(SCC(=O)OCC)n1` it is -0.413; for `Cc1cc(C)n2nc(C(=O)NCc3ccccc3)cc2n1` it is 0.128.
As for `Cc1cc(C)c2nc(SCC(=O)NCCC3=CCCCC3)cc(C)c2c1`, the figure is 3.98 (active); as for `COc1ccc(CCC(=O)NCc2cnn(C)c2)cc1`, 3.37 (active).
In the case of `CCOc1ccc2nc(NC(=O)C3CCCN(S(=O)(=O)c4cccs4)C3)sc2c1` (centres undefined), the z-score is 0.284.
As for `COC(=O)c1c(NC(=O)C2COc3ccccc3O2)sc2c1CCN(Cc1ccccc1)C2` (centres undefined), the figure is 0.0786; as for `NS(=O)(=O)c1ccc(N2N=C(c3ccccc3)CC2c2cccc(F)c2)cc1` (centres undefined), 0.17.
As for `Cc1[nH]n(-c2ccc([N+](=O)[O-])cc2)c(=O)c1N=Nc1nc2ccccc2s1`, the z-score was found to be 2.47.
As to `COC(=O)c1c(NC(=S)Nc2ccccc2Cl)sc(C)c1C`, the z-score is 0.827.
The figure for `CC(Nc1ccc(Br)cc1)C(=O)N/N=C/c1ccccc1OCc1ccccc1` (centres undefined) is -0.283.
Consider `COc1cccc(C(=O)Nc2ccccc2N2CCOCC2)c1`, for which the z-score was 0.0601.
`O=C(Nc1ccccc1)c1ccc(S(=O)(=O)N2CCCCC2)cc1` yielded a z-score of -0.0563.
Consider `CCn1c(Cc2ccccc2)nnc1SCC(=O)Nc1ccc(N2CCOCC2)c(Cl)c1`, for which the z-score came out at -0.645.
The figure for `Cc1ccc(Nc2nc(N)c([N+](=O)[O-])c(N3CCCC(C)C3)n2)cc1C` (centres undefined) is 2.26; for `O=S(=O)(c1ccc2ccccc2c1)N1CCC(c2nc(-c3ccncc3)no2)CC1` it is 0.107.
Compound `CCCCc1ccc(-c2nc(N)n[nH]2)cc1` registered a z-score of 2.99.
Turning to `Cc1nnc(SCC(=O)Nc2ccc3c(c2)OCCO3)s1`, the z-score is 0.669.
`Cc1c(C(=O)OCC(=O)N2CC(C)OC(C)C2)oc2ccc(Br)cc12` (centres undefined) showed a z-score of -0.32.
In turn, `COc1cccc(NC(=S)N/N=C2\CC(C)(C)Oc3ccc(O)cc32)c1` showed a z-score of -0.0142.
As for `COc1ccc(-c2nnc(SC(C)C(=O)NNC(=O)c3ccc(C)cc3)o2)cc1` (centres undefined), the figure is 2.1.
As for `COc1ccc(NC(=O)Nc2ccc(C)cc2OC(F)F)cc1OC`, the figure is -0.0436.
Consider `Cc1c2ccccc2nc2c(F)c(NCCO)c(F)c(F)c12`, for which the z-score was -0.746.
As for `Cc1ccc(O)c(C(=O)c2cnc3c(c2)COc2ccccc2-3)c1`, the z-score was -0.0344.
The figure for `CCc1ccccc1NC(=O)C(C#N)Cc1cccnc1` (centres undefined) is 0.345.
As for `COC(=O)c1ccc(C)c(NC(=O)Cc2coc3cc(OC)ccc23)c1`, the figure is 0.022; as for `O=C(c1ccccc1)N1CCCC(c2nc3c(nnn3Cc3ccccc3)c(=O)[nH]2)C1` (centres undefined), -0.398; as for `Cn1cccc1CNC1CCCC1`, -1.43.
The figure for `CCN(CC)C(=O)CN(c1ccc2c(c1)OCO2)S(C)(=O)=O` is 2.51; for `O=C(O)c1cc(S(=O)(=O)Nc2ccccc2C(=O)O)ccc1O` it is -0.576.
For the compound `CC(C)n1cc(NC(=O)c2cc(-c3ccccc3)on2)cn1`, the z-score is 16.8 (active).
As for `CCOc1cc2[nH]c(=S)n(CCN3CCCCC3C)c(=O)c2cc1OCC` (centres undefined), the figure is 0.258.
The figure for `c1ccc(N2CCN(c3c4c(nc5ncnn35)CCC4)CC2)cc1` is -0.139; for `Cc1ccc(-n2c(Cc3cccn3C)nnc2SCC(=O)NC2CCCCC2)cc1` it is 0.061.
As for `Oc1c(C=Nc2cccnc2)sc2ccccc12`, the figure is -0.313; as for `C=CCn1c(Cc2csc(N)n2)nnc1SCC(=O)Nc1ccc(C(=O)OCC)cc1`, -2.2.
For the compound `CCOC(=O)c1c(-c2ccccc2)nnn1-c1nc(OC)nc(N2CCOCC2)n1`, the z-score was determined as -0.476.
The figure for `CCOC(=O)c1cc(NC(=O)COc2ccc([N+](=O)[O-])cc2)cc(C(=O)OCC)c1` is -0.0752; for `O=C(NC(=S)NCCN1CCOCC1)c1ccc(Cl)cc1Cl` it is 0.241; for `O=[N+]([O-])c1ccc(-c2cn(-c3ccc(Cl)cc3)c(=S)[nH]2)cc1` it is 2.83.
As for `Cc1ccc(SCc2cc(-c3ccc(Cl)cc3)on2)cc1`, the figure is 0.048; as for `CC(OC(=O)Cc1coc2cc3c(cc12)CCC3)C(=O)NCc1ccc2c(c1)OCO2` (centres undefined), 0.706; as for `COCC(=O)NC1CCN(C(=O)Nc2ccc(Br)cc2)CC1`, -0.036.
The figure for `COc1ccc(C2/C(=C(/O)c3ccccc3)C(=O)C(=O)N2CCO)cc1` (centres undefined) is -0.0153; for `CNC(=O)CN1C(=O)CSc2ncccc21` it is 0.227; for `Cc1cc2c(nn1)CCc1nonc1-2` it is 0.0142.
On to `CC1Cc2ccccc2N1CC(=O)c1c(N)n(Cc2ccccc2)c(=O)n(C)c1=O` (centres undefined), for which the z-score is -0.314.
`O=C(NCCCn1ccnc1)Nc1cccc(Cl)c1`: the z-score was determined as 0.583.
Turning to `C=CCn1c(SCC(=O)c2cc(C)n(CCOC)c2C)nc2sc(C)c(C)c2c1=O`, the z-score is -0.255.
The figure for `CCc1ccc2nc(N3C(=O)c4oc5ccccc5c(=O)c4C3c3ccc(OC)c(OC)c3)sc2c1` (centres undefined) is -0.133.
The figure for `CCOC(=O)C1CCN(CCC(=O)Nc2cccc(Cl)c2C)CC1` is 0.732; for `Cc1c(C(=O)NC(=S)Nc2ccccc2N2CCCC2)cccc1[N+](=O)[O-]` it is 3.83 (active).
As for `CC1(C)CC(=O)N(CC(=O)NCc2ccccc2)c2ccccc2S1(=O)=O`, the figure is -0.409; as for `CCCn1c(SCC(=O)c2ccc(OC)c(OC)c2)nc2c1c(=O)n(C)c(=O)n2C`, -0.237; as for `CC(C)(C)C(C(Oc1ccc(Cl)cc1)n1cncn1)n1nnnc1C(c1cccc(Cl)c1)N1CCCCC1` (centres undefined), 0.12.
In the case of `COc1ccc(C2C(C(=O)Nc3cccc(C)n3)c3ccccc3C(=O)N2C)cc1OC` (centres undefined), the z-score is -0.119.
For the compound `CCOC(=O)C1CCN(c2c(Nc3ccc4c(c3)OCCO4)c(=O)c2=O)CC1`, the z-score came to -0.277.
The compound `CC1CCCCC12NC(=O)N(CC(=O)Nc1sc3c(c1C(N)=O)CCC3)C2=O` (centres undefined) registered a z-score of 0.0207.
The figure for `CCCCSc1nc(N)c(NC(=O)c2ccco2)c(=O)[nH]1` is 3.07 (active); for `Cc1ccc(O)c(NC(=S)NC(=O)c2ccc(-c3ccc(Cl)cc3)o2)c1` it is 0.233; for `CCOC(=O)c1c(NC(=S)Nc2cccc(C)c2)sc2c1CC(C)(C)SC2` it is 0.0638.
Turning to `O=C(NOC(=O)c1ccccc1Cl)c1cccs1`, the z-score is -0.383.
As for `O=S(=O)(Nc1ccc(N=Nc2ccccc2)cc1)c1ccccc1`, the figure is -0.241.
Compound `O=C(NCc1ccccn1)c1cc(-c2ccc(-c3ccccc3)cc2)nc2ccccc12` yielded a z-score of -0.368.
For `Cc1cccc2sc(NC(=O)Cn3cccc3)nc12`, the z-score was 13.9 (active).
As for `CCN(CC)S(=O)(=O)c1cccc(C(=O)N[C@H](C(=O)Nc2nc3ccccc3s2)C(C)C)c1`, the figure is 0.326.
For the compound `Cc1ccc(S(=O)(=O)N2Cc3ccccc3CC2C(=O)Nc2ccc3c(c2)OCO3)cc1` (centres undefined), the z-score is -0.0374.
`O=C(CCC1CCCC1)NC1CCCCC1` showed a z-score of -0.0138.
In the case of `COCC(=O)Nc1ccc([N+](=O)[O-])cc1C`, the z-score amounted to 2.3.
Consider `O=C(Nc1cccnc1)Nc1ccccc1Cl`, for which the z-score was 0.0762.
As for `CCC(=C(c1ccc(OC)cc1)c1ccc(OC)cc1)c1cn(CC(O)CN2CCN(C)CC2)c2ccccc12` (centres undefined), the figure is 2.63; as for `O=C(CN1CCN(c2cccc(C(F)(F)F)c2)CC1)Nc1cccc(C(F)(F)F)c1`, 1; as for `S=c1[nH]nc(-c2ccco2)n1/N=C/c1ccccc1Cl`, 1.07.
